In all, about 65,000 compounds went through this assay and about 450 (0.69%) were called active.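 Rule for the calls: active = activation above a set limit, the screen-wide mean activation plus 3 SD (cut at about 8.5% in these data); inactive = the rest.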 The entries come from a sample that favours actives as a whole.
Biological target: 5-hydroxytryptamine receptor 1E (Homo sapiens) (UniProt P28566)
Test: 5-HT1E receptor agonists, primary screen, cell-based, HTS (AID 574);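 note: 100% = positive control agonist at 1 µM giving full maximal response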
Conditions: CHO 5-HT1E Ga15 NFAT-bla reporter, FRET; at 6 µM; stronger effect = higher value; 0% DMSO wells, 100% control agonist wells

Sequence of 5-hydroxytryptamine receptor 1E (Homo sapiens) (P28566 whole entry, looked up): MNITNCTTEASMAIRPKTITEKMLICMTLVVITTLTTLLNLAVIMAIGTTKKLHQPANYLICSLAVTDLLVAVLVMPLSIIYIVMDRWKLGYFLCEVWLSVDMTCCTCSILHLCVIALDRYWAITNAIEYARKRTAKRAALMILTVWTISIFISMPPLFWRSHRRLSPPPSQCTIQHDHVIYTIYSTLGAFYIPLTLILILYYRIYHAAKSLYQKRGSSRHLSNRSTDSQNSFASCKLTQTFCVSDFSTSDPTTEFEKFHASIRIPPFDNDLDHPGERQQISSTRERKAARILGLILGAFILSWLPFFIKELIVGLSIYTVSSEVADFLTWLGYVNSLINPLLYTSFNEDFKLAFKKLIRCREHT

| SMILES | activation |
| --- | --- |
| CCC(=O)Nc1nc(OC)cc(OC)n1 | -0.6% (inactive) |
| Cc1nnc(SCC(=O)N2CCc3ccccc32)n1-c1ccccc1 | -0.4% (inactive) |
| NS(=O)(=O)c1cc2c(cc1Cl)NC(C(Cl)Cl)NS2(=O)=O (stereo not given) | -0.1% (inactive) |
| CC(C)OC(=O)CN1C(=O)c2ccccc2C1=O | 0.5% (inactive) |
| Cc1ccc(C(=O)COc2cccc(NC(=O)c3ccco3)c2)cc1 | 0.2% (inactive) |
| CCOc1ccc(-n2c(SC(C)C(=O)OC)nc3c(c2=O)SCC3)cc1 (stereo not given) | 0.4% (inactive) |
| O=C(c1ccc2c(c1)C(=O)N(c1ccc(Cl)cc1)C2=O)N1CCN(c2ccccn2)CC1 | 0.4% (inactive) |
| CC(C)Cn1c(CCC(=O)O)ccc1-c1cccs1 | 0.6% (inactive) |
| CC1CCCC(NC(=O)CN2CCN(Cc3ccc(Cl)cc3)C2=O)C1C (stereo not given) | -0.6% (inactive) |
| CCc1c(C)nc(N)n2c(SCC(=O)N3CCN(c4ccccc4)CC3)nnc12 | -0.4% (inactive) |
| Cc1cc(=O)oc(C)c1C(=O)NCc1ccc(F)cc1 | -0.2% (inactive) |
| CC(=O)OCc1cc(=O)n(C)c(=O)n1C | -1.2% (inactive) |
| COc1cccc(OC)c1C(=O)Nc1nnc(C(C)C)s1 | -0.1% (inactive) |
| C=CCn1c(COc2ccccc2)nnc1SCC(=O)NCC(=O)OCC | -0.3% (inactive) |
| CCOc1c(OC)cc(C2C(C#N)=C(N)Oc3n[nH]c(-c4ccncc4)c32)cc1OC (stereo not given) | 0.7% (inactive) |
| CCOc1ccc2nc(NC(=O)CSc3nc4c(c(=O)n(C)c(=O)n4C)n3CC)sc2c1 | -0.3% (inactive) |
| CN1CCN(CCCNC(=O)c2cc3c(=O)oc4ccccc4c3s2)CC1 | 14.9% (active) |
| COc1ccc2c(c1)OC(O)(C(F)(F)C(F)F)CC2=O (stereo not given) | 12% (active) |
| COc1ccccc1-n1cnc2cc(C(=O)NCC3CCCO3)ccc21 (stereo not given) | 0% (inactive) |
| CCCN1C(=O)C(NC(C)=O)c2cc(OC)ccc21 (stereo not given) | 0.7% (inactive) |
| Cn1c(=O)cc(OCCCC(=O)N2CCN(Cc3ccc4c(c3)OCO4)CC2)c2ccccc21 | 0.8% (inactive) |
| COc1cccc(C(CC(=O)NCCN2CCOCC2)NS(=O)(=O)c2ccc(C)cc2)c1OC (stereo not given) | 0.5% (inactive) |
| COc1ccc(C(=O)Nc2cccnc2)cc1C(=O)Nc1cccnc1 | 0.1% (inactive) |
| O=c1nc(N2CCOCC2)nc2n1CCO2 | 0.6% (inactive) |
| COc1ccccc1CNC(=O)Cn1cc2c(n1)CCCC2 | -0.6% (inactive) |

| SMILES | activation |
| --- | --- |
| COc1ccc(C(=O)N(Cc2ccc(N(C)C)cc2)C2CCS(=O)(=O)C2)cc1 (stereo not given) | 0.3% (inactive) |
| O=S(=O)(c1ccc(OCC(O)CN2CCN(c3ccccc3Cl)CC2)cc1)N1CCOCC1 (stereo not given) | 1.6% (inactive) |
| CC1CN(C2CCCCC2)c2nc3c(c(=O)n(C)c(=O)n3C)n2C1 (stereo not given) | -0.2% (inactive) |
| Cc1ccc(-c2cc(C(F)(F)F)n3nc(C(=O)N4CCCC4)cc3n2)cc1 | 0.8% (inactive) |
| Cc1cc(=O)[nH]c(SCC(N)=O)c1C#N | 0.8% (inactive) |
| COc1ccc(OCC(=O)OCC(=O)Nc2ccc(S(=O)(=O)N3CCCCC3)cc2)cc1 | -0.3% (inactive) |
| CCN(CC)P(=O)(C(NC(=O)OC)C(F)(F)C(F)(F)C(F)(F)C(F)F)N(CC)CC (stereo not given) | 0.8% (inactive) |
| CN1CCN(Cc2c(O)ccc3c2oc(=O)c2ccccc23)CC1 | -1.2% (inactive) |
| CCc1ccc(Nc2ncc3c(n2)CC(c2ccco2)CC3=O)cc1 (stereo not given) | -0.5% (inactive) |
| CC1=C(C(=O)OC2CCCCC2)C(c2cccnc2)n2ncnc2N1 (stereo not given) | -0.4% (inactive) |
| CCCOc1ccc(/C(O)=C2/C(=O)C(=O)N(CCN(C)C)C2c2ccc(OC)c(OC)c2)cc1 (stereo not given) | -0.3% (inactive) |
| Cc1ccc(CCn2c3c(c4ccccc42)CN(C)CC3)cn1 | 0.2% (inactive) |
| Cn1c(CN2CCOCC2)nc2cc(NC(=O)c3ccc(Cl)cc3)ccc21 | 0.6% (inactive) |
| CCN(CCCNC(=O)C1CCN(S(=O)(=O)c2cnc[nH]2)CC1)c1ccccc1 | -0.1% (inactive) |
| Cc1nn(-c2cc(Cl)ccc2N)c(=O)c2ccccc12 | -0.1% (inactive) |
| COC(=O)C(C)C1Sc2ccccc2NC1=O (stereo not given) | 0.6% (inactive) |
| COc1cccc(OCCOc2cccc(/C=N/n3cnnc3)c2)c1 | -0.3% (inactive) |
| N#Cc1nc(Cc2cccc3ccccc23)oc1NCc1ccc2c(c1)OCO2 | 10.4% (active) |
| CS(=O)(=O)N(C(=O)NC(=O)NC1CCS(=O)(=O)C1)C1CCCCC1 (stereo not given) | 0.1% (inactive) |
| CCc1c(C)sc(NC(=O)OC)c1C(=O)N1CCOCC1 | 14.2% (active) |
| CCOC(=O)CCc1c(C)c(C#N)c2[nH]c3ccccc3n2c1=O | -0.2% (inactive) |
| CC1(C)C/C(=C(/C#N)C(N)=O)CCO1 | -0.1% (inactive) |
| CCOC(=O)C1(c2ccccc2)NC(c2ccc(N(C)C)cc2)C2C(=O)N(C)C(=O)C21 (stereo not given) | 0.7% (inactive) |
| CC(=O)c1cccc(NC(=O)N2CCCC2C(=O)NCCC(C)C)c1 (stereo not given) | -0.1% (inactive) |
| O=C(OC1CCOC1=O)c1ccc(-c2nc3ccccc3s2)s1 (stereo not given) | -0.6% (inactive) |

| SMILES | activation |
| --- | --- |
| O=C(CCCn1c(=O)[nH]c2cc(Cl)ccc2c1=O)NCCN1CCN(c2ccccc2)CC1 | 1% (inactive) |
| Cc1nc(NCCN)c(C#N)c2c1COC(C)(C)C2 | -0.4% (inactive) |
| Cc1cccc(N2CCN(Cc3c(C)n(C)n(-c4ccccc4)c3=O)CC2)c1C | 41.4% (active) |
| Cc1ccc(C(=O)NCCNS(=O)(=O)c2ccccc2)cc1 | -1.7% (inactive) |
| CCCN(c1ccc(C(C)C)cc1)S(=O)(=O)c1c(C)[nH]c(=O)[nH]c1=O | -0.3% (inactive) |
| Cc1c(CN2CCC(C)CC2)c(=O)n(-c2ccccc2)n1C | -0.1% (inactive) |
| CCC1CCCCN1CCNS(=O)(=O)c1ccc2c(c1)CCN2C(C)=O (stereo not given) | -0.3% (inactive) |
| O=C(Nc1cccc2c1CCCC2)C1CCN(C(=O)NC2CCCCC2)CC1 | -1.2% (inactive) |
| CCOC(=O)CSc1nc2sc3c(c2c(=O)[nH]1)CC(C)(C)OC3 | -0.1% (inactive) |
| O=C(/C(=N\O)n1cncn1)c1ccc(Br)cc1Br | 0.1% (inactive) |
| c1n[nH]c(NCc2ccc3c(c2)OCO3)n1 | -0.5% (inactive) |
| CC1Cc2ccccc2N1C(=O)Cn1cnc2ccccc2c1=O (stereo not given) | -0.8% (inactive) |
| COCCCNC(=O)C1CC(=O)N(c2ccc(C)cc2)C1 (stereo not given) | -1.2% (inactive) |
| Cc1ccc(F)cc1NC(=O)c1ccc2c(c1)OCO2 | -0.9% (inactive) |
| CC(C)(C)OC(=O)c1c(N)n(CCCN2CCCC2=O)c2nc3ccccc3nc12 | 2.2% (inactive) |
| O=C(COc1ccccc1)NCc1ccc2c(c1)OCO2 | -0.5% (inactive) |
| Cc1ccnc(SCCn2c(N(C)Cc3ccccc3)nc3c2c(=O)n(C)c(=O)n3C)n1 | -0.1% (inactive) |
| COc1cccc2cc(C(=O)N(C)C)c(=O)oc12 | 0.2% (inactive) |
| CCOc1ccc(NC(=O)N2CCN(CC)CC2)cc1 | -0.5% (inactive) |
| COc1ccc(C(=O)n2nc(-c3ccc(C)cc3)nc2N)cc1OC | 0% (inactive) |
| O=C(CCn1c(=S)[nH]c2ccccc2c1=O)NCCCN1CCCC1=O | -0.3% (inactive) |
| O=C(CS(=O)(=O)Cc1ccccc1)Nc1cccnc1 | 1.1% (inactive) |
| CC(c1ccccc1)n1c(NCCCn2ccnc2)nc2c1c(=O)[nH]c(=O)n2C (stereo not given) | -0.6% (inactive) |
| C[C@@H](Nc1nc(-c2ccccc2)nc2c1oc1ccccc12)C(=O)O | -0.7% (inactive) |
| O=C(NC1CCCCC1)C1CCCN(S(=O)(=O)c2cccs2)C1 (stereo not given) | -0.4% (inactive) |

| SMILES | activation |
| --- | --- |
| CCn1c(CNc2ccc(OC)cc2)nnc1SCC(=O)c1ccc(OC)cc1 | 0.6% (inactive) |
| CC(=O)N1CCN(c2cccc(C)c2C)CC1 | 0.3% (inactive) |
| CC1(C)Cc2ccccc2-c2nnc(-c3cccc(O)c3)n21 | 0.2% (inactive) |
| O=C(Nc1ccccc1C(F)(F)F)c1cc(-c2ccc(O)cc2)on1 | 0.1% (inactive) |
| O=C(O)CN(Cc1ccco1)S(=O)(=O)c1ccc(F)cc1 | 0% (inactive) |
| COC(=O)c1ccc(CSc2nc3ccccc3c(=O)n2-c2cccc(OC)c2)o1 | 1.3% (inactive) |
| CCn1c(Cc2ccccc2)nnc1SCc1nc2ccccc2c(=O)[nH]1 | -0.1% (inactive) |
| CCOC(=O)N1CCN(C(=O)c2cnc3n(c2=O)CCS3)CC1 | 4.1% (inactive) |
| O=C(O)C1CCN1C1CCCCC1 (stereo not given) | -0.7% (inactive) |
| COCCCN1C(=O)c2ccc(C(=O)Nc3ccc(OC)cc3OC)cc2C1=O | -0.6% (inactive) |
| O=C(CN1CCN(CC(=O)Nc2ccc3c(c2)OCO3)CC1)Nc1ccc(F)cc1 | -0.7% (inactive) |
| O=C(Nc1ccccc1)Nc1ccccc1C(=O)NCc1ccco1 | -0.6% (inactive) |
| Cn1c(NC(=O)c2ccco2)c(-c2ccccc2Cl)c(=O)c2ccccc21 | 0.2% (inactive) |
| CCOC(=O)c1sc(N(Cc2ccccc2)C(=O)CN2C(=O)CN(C)C2=O)nc1C | 0.8% (inactive) |
| Fc1ccccc1CCNc1nnnn1-c1ccccc1 | -0.5% (inactive) |
| COC(=O)c1ccc(NC(=O)c2ccco2)cc1 | 0.1% (inactive) |
| O=C(Nc1ccccc1C(=O)N1CCOCC1)C1CCC(=O)N1C1CCCC1 (stereo not given) | 0.6% (inactive) |
| Cc1ccc(NC2=NC(c3ccccc3)n3c(nc(C)cc3=O)N2)cc1 (stereo not given) | 0.3% (inactive) |
| COc1cccc(OCC(O)CN2CCN(CCO)CC2)c1 (stereo not given) | -0.1% (inactive) |
| CC1CN(c2cc(=O)n(Cc3ccc(F)cc3)c(=O)[nH]2)CC(C)O1 (stereo not given) | 0.8% (inactive) |
| CCSc1nc(=S)n(CC)c(C)c1C(C)=O | -0.3% (inactive) |
| Cc1nnc(SCc2ccc(C(=O)c3ccc(Cl)cc3)o2)n1-c1ccccc1 | 0.9% (inactive) |
| Cc1cc(=O)n2nc(N3CCCC(C(=O)N4CCN(C)CC4)C3)sc2n1 (stereo not given) | 0% (inactive) |
| CCCCC(CCC(=O)Nc1ccc(C(=O)OCC)cc1)C(=O)O (stereo not given) | -0.3% (inactive) |
| CCOC(=O)CSc1nnc(CNC(=O)Cc2ccccc2)n1-c1ccccc1OC | -0.7% (inactive) |

— PubChem BioAssay AID574 (The Scripps Research Institute Molecular Screening Center, 2007)
